Data from PubChem BioAssay (NCI).
Compounds without any hit were thinned out: in the full panel of roughly 83,000, 20% have a hit.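 Single-concentration screen, 48 h exposure, 96-well plates. Endpoint: percent growth. Below 10 = active.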 Values without a mark were called inactive. Active and inactive are the calls of the source.

Assays:
Assay in all cases: NCI-60 one-dose screen, 48 h (100 = growth as untreated, 0 = no growth, -100 = all killed)
SK-MEL-2 melanoma = conditions: 10 µM unless noted
EKVX NSCLC = conditions: 10 µM unless noted
SN12C renal = conditions: 10 µM unless noted
UO-31 renal = conditions: 10 µM unless noted
TK-10 renal = conditions: 10 µM unless noted
ACHN renal = conditions: 10 µM unless noted
CAKI-1 renal = conditions: 10 µM
A498 renal = conditions: 10 µM unless noted
CCRF-CEM leukemia = conditions: 10 µM unless noted
MOLT-4 leukemia = conditions: 10 µM unless noted
RPMI-8226 leukemia = conditions: 10 µM unless noted
OVCAR-8 ovarian = conditions: 10 µM unless noted
OVCAR-5 ovarian = conditions: 10 µM unless noted
OVCAR-4 ovarian = conditions: 10 µM unless noted
SK-OV-3 ovarian = conditions: 10 µM unless noted
IGROV1 ovarian = conditions: 10 µM unless noted
HS 578T breast = conditions: 10 µM unless noted
NCI/ADR-RES ovarian = conditions: 10 µM unless noted
OVCAR-3 ovarian = conditions: 10 µM unless noted
SR leukemia = conditions: 10 µM unless noted

Compound	growth (SK-MEL-2 melanoma)	growth (EKVX NSCLC)	growth (SN12C renal)	growth (UO-31 renal)	growth (TK-10 renal)	growth (ACHN renal)	growth (CAKI-1 renal)	growth (A498 renal)	growth (CCRF-CEM leukemia)	growth (MOLT-4 leukemia)	growth (RPMI-8226 leukemia)	growth (OVCAR-8 ovarian)	growth (OVCAR-5 ovarian)	growth (OVCAR-4 ovarian)	growth (SK-OV-3 ovarian)	growth (IGROV1 ovarian)	growth (HS 578T breast)	growth (NCI/ADR-RES ovarian)	growth (OVCAR-3 ovarian)	growth (SR leukemia)
Cn1c2ccc(Br)cc2c2c3c(c4c5cc(F)ccc5oc4c21)C(=O)N(O)C3=O	110%	90.1%	90.2%	75.4%	142%	78%	69.2%	94.2%	14.7%	43%	76.7%	75.1%	108%	103%	90.2%	63.5%	92.8%	75.5%		
Cn1c(SC(C(=O)Nc2ccc(F)cc2)c2ccccc2)nc2ccccc2c1=O (centres undefined)	104%	100%	99.1%	88.1%	99.1%	109%	99.3%	98.8%	102%	101%	98.4%	99.7%	111%	102%	109%	102%	98.8%	109%		
Nc1ccc(-c2nnc(SCc3ccc(O)c4ncccc34)o2)cc1	3.45% (active)	-5.86% (active)	6.01% (active)	-12.5% (active)	1.68% (active)	2.17% (active)	4.38% (active)	-40.1% (active)	5.03% (active)	5.7% (active)	-9.68% (active)	8.94% (active)	25%	-1.57% (active)	-15.3% (active)	0.429% (active)	-12.6% (active)	-9.89% (active)	7.75% (active)	
O=C(Cn1cc(CN2C(=O)c3ccc([N+](=O)[O-])cc3C2=O)nn1)Nc1ccccc1Br	114%	105%	103%	88.1%	104%	108%	103%	101%	95.1%	105%	102%	116%	106%	113%	90.5%	97.5%	110%	99.3%		
C=C(C)[C@@H]1CC[C@]2(C)[C@H](CC=C3[C@@H]4CC(C)(C)CC[C@]4(C(=O)NCC#CCN4CCN(C)CC4)CC[C@]32C)[C@@]1(C)CCC#N	94%	81.6%	76%	60%	83.9%	78.5%	30.7%	84.1%	48.9%	19%	42.4%	85.9%	89.8%	70.6%	94.5%	54.3%	71.7%	62.5%		
O=S(=O)(Nc1ccc(-n2cnc3cc(-c4ccc(O)cc4)ccc32)cc1)C1CC1	95%	101%	88.3%	55.6%	111%	78.1%	66.3%	66%	79.4%	72%	79.8%	88.7%	107%	78.2%	117%	86%	95%	94.2%		
CC1=C2C(=C[C@@](C)(COS(N)(=O)=O)[C@@H]2O)C(=O)[C@](C)(O)C12CC2	41.2%	94.9%	81.2%	54.6%	95.9%	47.4%	85.8%	55.7%	98.2%	97.3%		74.3%	41.4%	80.8%	53.9%	60.7%	104%	63.5%	62.6%	102%
Nc1nc(N)c2c(n1)NC(c1ccc(Cl)cc1)CC(c1ccc(Nc3nc(NCCO)nc(Nc4ccc(Cl)cc4)n3)cc1)=N2 (centres undefined)	54.2%	76.1%	56.6%	39.7%	72.9%	57.5%	49.5%	82.1%	4.85% (active)	3.59% (active)	-32.5% (active)	17.6%	84.8%	34.6%	100%	37%	55.7%	56.5%		
CC(C)C(=O)Nc1ccc(-c2nc(-c3cccc(O)c3)c(-c3ccnc(Br)c3)[nH]2)cc1	44.1%	80.6%	63.5%	24%	81.1%	64.2%	45.1%	37.4%	17.3%	9.54% (active)		49.5%	84.3%	43.4%		59.4%	-12% (active)	92.3%	56.1%	-3.9% (active)
N#C/C(=C\c1ccc(-c2ccc(F)cc2)o1)C(=O)Nc1ncc(Cc2ccc(Cl)cc2Cl)s1	68.9%	9.87% (active)	-37.5% (active)	2.72% (active)	-4.43% (active)	8.96% (active)	14.2%	72.1%	4.62% (active)	30.8%	25.3%	6.14% (active)	26%	-40.3% (active)	107%	-1.72% (active)	10.7%	6.32% (active)		
Cc1ccc(-c2cc(-c3ccc(N(C)C)cc3)n3c(n2)nc2ccccc23)cc1	16%	57.9%	62.8%	41.8%	61.1%	49.3%	59.3%	15.6%	54.8%	38.9%	36.2%	54.2%	109%	60.9%	81.3%	86.2%	83%	56.7%		
COc1ccc(-c2cc(-c3cccc4ccccc34)n3c(n2)nc2ccccc23)cc1OC	98.2%	69.2%	10.9%	29.4%	53.1%	8.14% (active)	17.3%	38%	3.68% (active)	7.55% (active)	-18.4% (active)	34.3%	52.2%	71.9%	35.3%	52.3%	46.3%	47.4%		
COC(=O)c1c(C(=O)OC)c2n(CC(=O)Nc3cccc4cccnc34)c3ccccc3n2c1C(=O)c1ccc(C)cc1	102%	97.4%	92.5%	75.7%	108%	97.6%	104%	105%	95.4%	93.3%		92.4%	102%	99.8%	119%	97.6%	111%	96%	114%	122%
COc1ccc(/C=N/Nc2nc(Nc3ccccc3)nc(Nc3ccc(S(N)(=O)=O)cc3)n2)cc1	68.9%	88.5%	80.2%	77.9%	107%	75.2%	76%	61.7%	45.9%	44.5%	47.7%	67.6%	85.6%	66.2%	105%	58.7%	58.3%	96.3%		
O=S(=O)(Nc1ccc(C2CC2)cc1)c1ccc(-c2cnc(C3CC3)o2)cc1	64.8%	78.4%	75%	71.3%	101%	87.6%	27.5%	60%	57.9%	41.3%		80.2%	94.2%	67.1%	87%	58.2%	69%	47.7%		31.1%
O=c1oc2ccc(-c3ccc(F)cc3F)cc2c(=O)n1-c1ccc(F)c(F)c1	-14.3% (active)	9.2% (active)	2.02% (active)	-12.4% (active)	10.8%	2.6% (active)	-15.4% (active)	-42.6% (active)	16.4%	6.43% (active)	-19.1% (active)	8.19% (active)	12.9%	9.07% (active)	6.15% (active)	15.1%	1.72% (active)	3.65% (active)	5.59% (active)	
O=C1/C(=C/c2ccccc2[N+](=O)[O-])Oc2ccc(O)cc21	75%	69.8%	30.9%	21.4%	99.1%	2.35% (active)	48.3%	87.3%	-2.68% (active)	6.41% (active)		20.7%	38.2%	34.8%	84%	33.5%	53.6%	49%		
